# According to PubChem BioAssay (NCATS):
# Records with an inconclusive call do not appear. Entries that show only a call come without a potency. Calls of active or inactive are those of the source. The call rests on the fitted dose curve; in most records, active means well fitted curve in the direction sought with a large enough effect; inconclusive means small, poorly fitted or top-dose-only effect, or another doubt; inactive means no such curve, though single readings can be large; an effect the other way counts as inactive or inconclusive.
# Molecular target: Glutaminase kidney isoform, mitochondrial (Homo sapiens) (UniProt O94925)
# Sequence (O94925 whole entry, looked up, canonical isoform): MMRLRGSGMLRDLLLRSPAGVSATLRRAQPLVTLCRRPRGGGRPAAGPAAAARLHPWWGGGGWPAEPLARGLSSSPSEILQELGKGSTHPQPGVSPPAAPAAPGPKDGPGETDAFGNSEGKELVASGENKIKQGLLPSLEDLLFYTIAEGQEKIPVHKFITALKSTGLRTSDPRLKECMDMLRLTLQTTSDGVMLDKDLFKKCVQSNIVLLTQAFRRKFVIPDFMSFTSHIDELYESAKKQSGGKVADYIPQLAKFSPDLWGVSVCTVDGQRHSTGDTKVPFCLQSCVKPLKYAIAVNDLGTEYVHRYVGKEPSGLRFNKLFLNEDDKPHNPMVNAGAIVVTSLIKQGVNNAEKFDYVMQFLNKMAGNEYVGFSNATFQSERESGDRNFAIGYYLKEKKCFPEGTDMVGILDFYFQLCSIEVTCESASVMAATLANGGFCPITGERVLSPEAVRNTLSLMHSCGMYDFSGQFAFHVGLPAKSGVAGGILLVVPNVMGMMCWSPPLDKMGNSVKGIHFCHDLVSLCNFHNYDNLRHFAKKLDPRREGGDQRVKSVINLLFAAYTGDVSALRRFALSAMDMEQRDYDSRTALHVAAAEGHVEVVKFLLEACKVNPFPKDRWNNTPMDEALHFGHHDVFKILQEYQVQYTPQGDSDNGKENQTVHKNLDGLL
# Assay: qHTS for Inhibitors of Glutaminase (GLS): LOPAC Validation (AID 624146); further: nearly all actives have a fitted effect of over 60% in size; further: potency means the concentration at half of the fitted maximal effect
# Conditions: glutaminase enzyme activity inhibition; series mostly up to 46.1 µM
# Summary of the method: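 hKGA; 45 mM KH2PO4 pH 8.2 + 0.02% Tween-20; cpd via pin tool; 1 mM Gln soln; GluOx/HRP/Amplex Red; RT 30 min; fluor. t0 & final.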
row,SMILES,Potency
1,CC(C)NCC(O)COc1cccc2ccccc12 (stereo not drawn),inactive
2,Cc1ccc(S(=O)(=O)/C=C/C#N)cc1,12.6 µM (active)
3,OCC1O[C@H]([S-])[C@H](O)[C@@H](O)[C@@H]1O.[Au+] (stereo partly drawn),inactive
4,N.N.N.N.N.N.N.N.N.N.N.N.N.N.O.O.[Ru+4].[Ru+5].[Ru+5],inactive
5,CN1CCc2cccc3c2C1Cc1ccc(O)c(O)c1-3 (stereo not drawn),4.47 µM (active)
6,CNC(=O)[C@H]1O[C@@H](n2cnc3c(NCc4cccc(I)c4)ncnc32)[C@H](O)[C@@H]1O,inactive
7,O=C1C(SCCO)=C(SCCO)C(=O)c2ccccc21,10 µM (active)
8,N.N.O=C(O)C1(C(=O)O)CCC1.[Pt],inactive
9,CC(C)(C)c1ccc(S(=O)(=O)/C=C/C#N)cc1,7.08 µM (active)
10,Oc1cc2c(cc1O)CN(C(=S)NCCc1ccc(Cl)cc1)CCC2,2.24 µM (active)

# Test system: not listed separately
# Assay: qHTS of Trypanosoma Brucei Inhibitors: LOPAC Validation (AID 624147)
# Conditions: purified enzyme assay, luminescence, 45 min; series mostly up to 57.5 µM
# Summary of the method: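 Quantitative HTS: titrated library compounds versus trypanosomal pyruvate kinase in TEA buffer (pH 7.2) containing KCl, MgCl2, BSA and Tween-20. Reactions were initiated with ADP, 130 uM final. Kinase-Glo Plus luminescence was read after 45 min at RT.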
row,SMILES,Potency
1,COc1ccccc1N1CCN(CCCCNS(=O)(=O)c2cccc3c(N(C)C)cccc23)CC1,inactive
2,CC(C)ON([C@@H](C(=O)NO)C(C)C)S(=O)(=O)c1ccc(-c2ccccc2)cc1,inactive
3,O=C(O)CC1CCCc2ccccc2C1O (stereo not drawn),inactive
4,C[N+](C)(C)CC(=O)[O-],inactive
5,CC(=O)/C=C1\C(=O)N(C)c2ccccc21,inactive
6,CCCCCCCCCCCCCCCCCC(=O)NCC(COP(=O)([O-])OCC[N+](C)(C)C)OCC (stereo not drawn),inactive
7,NC(=S)NCCC[C@H](N)C(=O)O,inactive
8,CC12C(=O)OC(=O)C1(C)C1CCC2O1 (stereo not drawn),inactive
9,CC(C)NC[C@@H](O)c1ccc(O)c(O)c1,inactive
10,CNC(=O)[C@H]1O[C@@H](n2cnc3c(NCc4cccc(I)c4)ncnc32)[C@H](O)[C@@H]1O,inactive
11,O=C1/C(=C/c2ccsc2)CC/C1=C\c1cccs1,inactive
12,N#C/C(=C\c1ccc(O)c(O)c1)C(=O)c1ccc(O)c(O)c1,inactive
13,Oc1ccc(C2CNCc3sccc32)cc1O (stereo not drawn),inactive
14,N#C/C(=C\c1ccc(-c2cc(Cl)ccc2Cl)o1)C(=O)Nc1cccc2ncccc12,inactive
15,CCOC(=O)N1CCN(/[N+]([O-])=N/Oc2ccc([N+](=O)[O-])cc2[N+](=O)[O-])CC1,inactive
16,N#C/C(=C\c1ccc(O)c(O)c1)C(=O)NCCCc1ccccc1,inactive
17,S=C(S)OC1CC2CC1C1CCCC21 (stereo not drawn),inactive
18,COc1cc2c(CCNC(C)=O)c[nH]c2cc1Cl,inactive
19,O=C1NC(=O)/C(=C/c2ccc(-c3ccc(F)cc3O)o2)S1,inactive
20,CN1CCc2cc(O)c(O)cc2C(c2ccccc2)C1 (stereo not drawn),inactive
21,COc1cc(OC)c(/C=C2/C(=O)Nc3ccccc32)c(OC)c1,inactive
22,CCNC(=O)[C@H]1O[C@@H](n2cnc3c(N)nc(NCCc4ccc(CCC(=O)O)cc4)nc32)[C@H](O)[C@@H]1O,inactive
23,CCCCCCCC/C=C\CCCCCCCC(=O)NCCO,inactive
